# Measured values reported in paper PMC7862700, “An all-to-all approach to the identification of sequence-specific readers for epigenetic DNA modifications on cytosine”.
# How the values were obtained:
# Test in all cases: DAPPL (digital affinity profiling via proximity ligation, sequencing); 10 mM Tris-HCl pH 7.5, 50 mM NaCl, 1 mM DTT, 4% glycerol, room temperature, 30 min; GST-TFs on glutathione beads, 16-mer random dsDNA library, 0.1% formaldehyde crosslink after washing; high values mean tight binding
# FEV = target: T1, FEV (Homo sapiens, UniProt Q99581 1-238); conditions: protein: recombinant; tags: N-terminal GST; dsDNA, one strand shown
# T1 sequence: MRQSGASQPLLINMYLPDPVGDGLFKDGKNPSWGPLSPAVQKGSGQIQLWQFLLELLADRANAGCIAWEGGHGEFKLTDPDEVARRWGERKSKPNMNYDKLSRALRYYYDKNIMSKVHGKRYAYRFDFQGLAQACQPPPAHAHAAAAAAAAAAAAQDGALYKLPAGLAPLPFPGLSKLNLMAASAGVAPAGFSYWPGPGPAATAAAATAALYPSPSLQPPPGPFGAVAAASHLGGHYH
# Procedure, shortened: (§1)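 The binding signal reported is, for every hexamer, its read frequency for a factor over its read frequency for the tag-only sample. Reads came from pools of yeast-expressed, GST-fused human transcription factors on glutathione beads, barcoded with DNA and mixed with that sample, which were incubated with 200 nmole of a random double-stranded 16-mer DNA library in Tris/NaCl/DTT/glycerol buffer at room temperature for 30 min. After washing, the pools were crosslinked with 0.1% formaldehyde, proximity-ligated with BsaI/T4 ligase for 1 h at 37 °C, PCR-amplified and sequenced on an Illumina NextSeq500.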
# ETV5 = ETV5 (Homo sapiens, UniProt P41161 1-510); conditions: protein: recombinant; tags: N-terminal GST; dsDNA, one strand shown
# Procedure, shortened: as §1
# HSF1 = HSF1 (Homo sapiens, UniProt Q00613 1-529); conditions: protein: recombinant; tags: N-terminal GST; chain copies: 3; dsDNA, one strand shown
# Procedure, shortened: as §1
# SPIC = target: T2, SPIC (Homo sapiens, UniProt Q8N5J4 1-248); conditions: protein: recombinant; tags: N-terminal GST; dsDNA, one strand shown
# T2 sequence: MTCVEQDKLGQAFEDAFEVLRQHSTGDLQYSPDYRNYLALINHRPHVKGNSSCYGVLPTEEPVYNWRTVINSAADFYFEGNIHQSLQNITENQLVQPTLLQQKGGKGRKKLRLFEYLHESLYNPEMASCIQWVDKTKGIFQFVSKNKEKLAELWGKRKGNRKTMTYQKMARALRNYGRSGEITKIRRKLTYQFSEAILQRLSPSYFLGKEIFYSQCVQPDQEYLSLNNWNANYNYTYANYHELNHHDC
# Procedure, shortened: as §1
# ELF4 = ELF4 (Homo sapiens, UniProt Q99607 1-663); conditions: protein: recombinant; tags: N-terminal GST; dsDNA, one strand shown
# Procedure, shortened: as §1
# ELK4 = target: T3, ELK4 (Homo sapiens, UniProt P28324-2 1-405); conditions: protein: recombinant; tags: N-terminal GST; dsDNA, one strand shown
# T3 sequence: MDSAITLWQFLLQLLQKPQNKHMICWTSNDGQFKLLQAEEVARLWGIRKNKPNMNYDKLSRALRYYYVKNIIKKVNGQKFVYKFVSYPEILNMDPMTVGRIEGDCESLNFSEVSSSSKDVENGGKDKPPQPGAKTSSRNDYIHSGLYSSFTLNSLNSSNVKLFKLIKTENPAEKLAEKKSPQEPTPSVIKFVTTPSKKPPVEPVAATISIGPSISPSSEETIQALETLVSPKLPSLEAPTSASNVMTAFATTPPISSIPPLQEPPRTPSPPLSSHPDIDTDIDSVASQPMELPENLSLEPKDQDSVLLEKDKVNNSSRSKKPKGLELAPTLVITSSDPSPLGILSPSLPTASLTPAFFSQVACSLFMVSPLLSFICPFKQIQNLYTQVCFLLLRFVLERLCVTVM
# Procedure, shortened: as §1
# ETV2 = target: T4, ETV2 (Homo sapiens, UniProt O00321 1-342); conditions: protein: recombinant; tags: N-terminal GST; dsDNA, one strand shown
# T4 sequence: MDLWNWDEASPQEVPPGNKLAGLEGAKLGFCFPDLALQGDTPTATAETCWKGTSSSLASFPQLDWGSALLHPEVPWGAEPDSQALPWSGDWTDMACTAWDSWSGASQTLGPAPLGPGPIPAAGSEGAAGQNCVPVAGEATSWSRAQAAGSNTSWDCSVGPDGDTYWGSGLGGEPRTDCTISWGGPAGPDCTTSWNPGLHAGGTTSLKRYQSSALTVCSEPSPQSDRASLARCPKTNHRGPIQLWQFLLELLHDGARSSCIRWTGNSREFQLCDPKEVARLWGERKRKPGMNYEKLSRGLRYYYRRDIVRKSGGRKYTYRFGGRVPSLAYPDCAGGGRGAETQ
# Procedure, shortened: as §1
# ELF3 = target: T5, ELF3 (Homo sapiens, UniProt P78545 1-371); conditions: protein: recombinant; tags: N-terminal GST; dsDNA, one strand shown
# T5 sequence: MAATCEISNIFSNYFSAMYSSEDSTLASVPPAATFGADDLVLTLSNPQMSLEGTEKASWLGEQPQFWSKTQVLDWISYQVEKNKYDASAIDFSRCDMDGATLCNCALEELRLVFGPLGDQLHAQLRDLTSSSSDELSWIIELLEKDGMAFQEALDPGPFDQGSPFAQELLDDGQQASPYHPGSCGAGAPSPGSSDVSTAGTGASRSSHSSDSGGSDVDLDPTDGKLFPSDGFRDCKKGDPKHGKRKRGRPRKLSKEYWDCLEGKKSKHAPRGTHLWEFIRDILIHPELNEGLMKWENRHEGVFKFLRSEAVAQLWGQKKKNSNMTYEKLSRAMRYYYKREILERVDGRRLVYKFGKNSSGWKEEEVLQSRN
# Procedure, shortened: as §1
# CRX = CRX (Homo sapiens, UniProt O43186 1-299); conditions: protein: recombinant; tags: N-terminal GST; dsDNA, one strand shown
# Procedure, shortened: as §1
# ETV1 = ETV1 (Homo sapiens, UniProt P50549 1-477); conditions: protein: recombinant; tags: N-terminal GST; dsDNA, one strand shown
# Procedure, shortened: as §1
# ERF = target: T6, ERF (Homo sapiens, UniProt P50548 1-548); conditions: protein: recombinant; tags: N-terminal GST; dsDNA, one strand shown
# T6 sequence: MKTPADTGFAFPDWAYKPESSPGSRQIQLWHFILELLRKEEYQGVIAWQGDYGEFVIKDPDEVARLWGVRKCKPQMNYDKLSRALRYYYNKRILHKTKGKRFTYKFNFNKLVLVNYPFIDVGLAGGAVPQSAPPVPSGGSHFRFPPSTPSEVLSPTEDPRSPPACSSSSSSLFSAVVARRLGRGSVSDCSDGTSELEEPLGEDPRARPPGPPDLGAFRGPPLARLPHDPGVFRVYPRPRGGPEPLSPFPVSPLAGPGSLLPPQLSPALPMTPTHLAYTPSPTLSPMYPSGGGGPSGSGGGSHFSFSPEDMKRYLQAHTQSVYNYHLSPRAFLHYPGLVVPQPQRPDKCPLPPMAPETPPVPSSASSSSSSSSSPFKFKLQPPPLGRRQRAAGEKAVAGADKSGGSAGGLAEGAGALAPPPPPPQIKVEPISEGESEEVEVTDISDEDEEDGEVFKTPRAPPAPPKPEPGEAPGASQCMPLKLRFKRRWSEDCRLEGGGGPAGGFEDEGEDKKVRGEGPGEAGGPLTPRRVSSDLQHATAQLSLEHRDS
# Procedure, shortened: as §1
# ETV3L = target: T7, ETV3L (Homo sapiens, UniProt Q6ZN32 1-361); conditions: protein: recombinant; tags: N-terminal GST; dsDNA, one strand shown
# T7 sequence: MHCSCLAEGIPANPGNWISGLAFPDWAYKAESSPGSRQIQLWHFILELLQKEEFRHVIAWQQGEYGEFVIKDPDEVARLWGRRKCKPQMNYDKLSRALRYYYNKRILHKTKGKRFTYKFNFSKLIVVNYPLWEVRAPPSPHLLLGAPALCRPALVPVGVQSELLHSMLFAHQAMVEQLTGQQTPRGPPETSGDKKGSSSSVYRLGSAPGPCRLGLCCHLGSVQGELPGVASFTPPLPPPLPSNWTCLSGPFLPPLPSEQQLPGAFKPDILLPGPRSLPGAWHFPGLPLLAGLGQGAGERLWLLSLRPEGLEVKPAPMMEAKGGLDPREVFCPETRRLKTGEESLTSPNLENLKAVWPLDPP
# Procedure, shortened: as §1
# ETS2 = target: T8, ETS2 (Homo sapiens, UniProt P15036 1-469); conditions: protein: recombinant; tags: N-terminal GST; dsDNA, one strand shown
# T8 sequence: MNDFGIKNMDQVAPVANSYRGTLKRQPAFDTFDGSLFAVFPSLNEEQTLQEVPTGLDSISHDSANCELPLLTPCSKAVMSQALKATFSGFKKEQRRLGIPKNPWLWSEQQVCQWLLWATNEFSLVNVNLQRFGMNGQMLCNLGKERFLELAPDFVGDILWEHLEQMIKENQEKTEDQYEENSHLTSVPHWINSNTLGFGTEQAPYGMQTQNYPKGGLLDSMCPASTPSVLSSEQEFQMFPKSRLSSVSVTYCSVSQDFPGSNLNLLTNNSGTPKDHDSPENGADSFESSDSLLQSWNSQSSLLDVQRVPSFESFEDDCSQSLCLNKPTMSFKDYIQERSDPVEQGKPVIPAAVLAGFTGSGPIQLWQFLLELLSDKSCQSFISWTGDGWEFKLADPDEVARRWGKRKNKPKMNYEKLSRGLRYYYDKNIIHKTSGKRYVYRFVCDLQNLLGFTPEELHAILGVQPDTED
# Procedure, shortened: as §1
# SPDEF = target: T9, SPDEF (Homo sapiens, UniProt O95238 1-335); conditions: protein: recombinant; tags: N-terminal GST; dsDNA, one strand shown
# T9 sequence: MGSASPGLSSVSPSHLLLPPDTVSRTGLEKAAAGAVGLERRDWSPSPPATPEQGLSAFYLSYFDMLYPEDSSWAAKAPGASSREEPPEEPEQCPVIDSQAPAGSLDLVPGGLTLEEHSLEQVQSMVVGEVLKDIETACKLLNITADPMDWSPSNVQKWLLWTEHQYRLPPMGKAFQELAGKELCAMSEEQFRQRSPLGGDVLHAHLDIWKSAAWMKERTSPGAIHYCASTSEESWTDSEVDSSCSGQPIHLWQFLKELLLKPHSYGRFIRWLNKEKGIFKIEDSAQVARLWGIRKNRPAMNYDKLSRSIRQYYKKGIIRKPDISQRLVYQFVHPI
# Procedure, shortened: as §1
# ETV7 = target: T10, ETV7 (Homo sapiens, UniProt Q9Y603 1-341); conditions: protein: recombinant; tags: N-terminal GST; dsDNA, one strand shown
# T10 sequence: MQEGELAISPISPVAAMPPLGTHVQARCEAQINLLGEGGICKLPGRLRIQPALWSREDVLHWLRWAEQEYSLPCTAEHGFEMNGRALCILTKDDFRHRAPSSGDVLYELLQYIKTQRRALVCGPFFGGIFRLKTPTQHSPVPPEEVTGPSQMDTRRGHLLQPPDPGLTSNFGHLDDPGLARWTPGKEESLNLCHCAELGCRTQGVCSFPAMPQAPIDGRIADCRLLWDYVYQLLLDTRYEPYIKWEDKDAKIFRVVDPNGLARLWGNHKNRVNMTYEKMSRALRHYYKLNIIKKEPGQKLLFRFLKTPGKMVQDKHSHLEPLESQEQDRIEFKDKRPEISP
# Procedure, shortened: as §1
# ELF5 = target: T11, ELF5 (Homo sapiens, UniProt Q9UKW6-2 1-255); conditions: protein: recombinant; tags: N-terminal GST; dsDNA, one strand shown
# T11 sequence: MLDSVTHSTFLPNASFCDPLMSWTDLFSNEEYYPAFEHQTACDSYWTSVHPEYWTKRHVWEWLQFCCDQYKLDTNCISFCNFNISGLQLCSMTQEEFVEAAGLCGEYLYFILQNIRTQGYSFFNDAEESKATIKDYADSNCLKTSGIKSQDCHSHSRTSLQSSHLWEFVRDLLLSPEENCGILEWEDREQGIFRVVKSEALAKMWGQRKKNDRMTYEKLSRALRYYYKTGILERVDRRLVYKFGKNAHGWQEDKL
# Procedure, shortened: as §1
# ETV3 = target: T12, ETV3 (Homo sapiens, UniProt P41162-2 1-143); conditions: protein: recombinant; tags: N-terminal GST; dsDNA, one strand shown
# T12 sequence: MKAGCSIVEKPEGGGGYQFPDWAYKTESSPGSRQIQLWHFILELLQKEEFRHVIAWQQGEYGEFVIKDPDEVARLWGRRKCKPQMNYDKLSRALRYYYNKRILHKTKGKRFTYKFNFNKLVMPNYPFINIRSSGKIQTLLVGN
# Procedure, shortened: as §1
# ETV6 = ETV6 (Homo sapiens, UniProt P41212 1-452); conditions: protein: recombinant; tags: N-terminal GST; dsDNA, one strand shown
# Procedure, shortened: as §1
# Sequence of ETV5 (P41161 whole entry): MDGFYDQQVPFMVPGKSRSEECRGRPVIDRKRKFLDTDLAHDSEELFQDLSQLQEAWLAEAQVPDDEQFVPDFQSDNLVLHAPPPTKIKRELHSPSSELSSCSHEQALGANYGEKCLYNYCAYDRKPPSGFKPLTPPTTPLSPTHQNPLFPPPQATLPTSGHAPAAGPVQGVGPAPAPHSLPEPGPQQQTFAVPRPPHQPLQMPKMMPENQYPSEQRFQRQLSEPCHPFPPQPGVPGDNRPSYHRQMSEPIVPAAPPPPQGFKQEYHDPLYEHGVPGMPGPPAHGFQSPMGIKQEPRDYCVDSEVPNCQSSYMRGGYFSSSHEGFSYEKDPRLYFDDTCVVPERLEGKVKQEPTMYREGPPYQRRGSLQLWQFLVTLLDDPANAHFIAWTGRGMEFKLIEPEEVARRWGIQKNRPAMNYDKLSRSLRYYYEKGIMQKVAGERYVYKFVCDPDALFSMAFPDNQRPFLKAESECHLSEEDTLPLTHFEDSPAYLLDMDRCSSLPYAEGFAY
# Sequence of ETV6 (P41212 whole entry): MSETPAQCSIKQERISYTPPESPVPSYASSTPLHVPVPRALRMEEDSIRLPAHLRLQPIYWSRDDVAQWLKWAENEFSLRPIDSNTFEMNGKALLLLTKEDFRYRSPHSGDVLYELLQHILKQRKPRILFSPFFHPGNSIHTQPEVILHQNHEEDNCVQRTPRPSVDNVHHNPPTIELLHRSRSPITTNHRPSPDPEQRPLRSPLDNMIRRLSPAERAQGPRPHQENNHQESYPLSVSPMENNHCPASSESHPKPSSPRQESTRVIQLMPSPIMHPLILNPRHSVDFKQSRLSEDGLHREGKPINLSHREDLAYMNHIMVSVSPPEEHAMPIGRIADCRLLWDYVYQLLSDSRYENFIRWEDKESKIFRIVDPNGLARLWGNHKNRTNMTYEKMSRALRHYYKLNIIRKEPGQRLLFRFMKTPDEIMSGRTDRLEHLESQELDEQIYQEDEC
# Sequence of CRX (O43186 whole entry): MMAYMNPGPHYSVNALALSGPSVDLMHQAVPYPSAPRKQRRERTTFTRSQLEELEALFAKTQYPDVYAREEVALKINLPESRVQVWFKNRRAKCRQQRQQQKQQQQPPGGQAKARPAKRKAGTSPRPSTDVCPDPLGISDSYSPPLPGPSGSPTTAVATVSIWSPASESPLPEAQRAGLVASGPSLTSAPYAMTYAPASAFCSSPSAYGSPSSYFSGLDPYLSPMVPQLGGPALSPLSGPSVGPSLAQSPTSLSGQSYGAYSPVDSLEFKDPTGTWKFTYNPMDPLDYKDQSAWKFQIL
# Sequence of HSF1 (Q00613 whole entry): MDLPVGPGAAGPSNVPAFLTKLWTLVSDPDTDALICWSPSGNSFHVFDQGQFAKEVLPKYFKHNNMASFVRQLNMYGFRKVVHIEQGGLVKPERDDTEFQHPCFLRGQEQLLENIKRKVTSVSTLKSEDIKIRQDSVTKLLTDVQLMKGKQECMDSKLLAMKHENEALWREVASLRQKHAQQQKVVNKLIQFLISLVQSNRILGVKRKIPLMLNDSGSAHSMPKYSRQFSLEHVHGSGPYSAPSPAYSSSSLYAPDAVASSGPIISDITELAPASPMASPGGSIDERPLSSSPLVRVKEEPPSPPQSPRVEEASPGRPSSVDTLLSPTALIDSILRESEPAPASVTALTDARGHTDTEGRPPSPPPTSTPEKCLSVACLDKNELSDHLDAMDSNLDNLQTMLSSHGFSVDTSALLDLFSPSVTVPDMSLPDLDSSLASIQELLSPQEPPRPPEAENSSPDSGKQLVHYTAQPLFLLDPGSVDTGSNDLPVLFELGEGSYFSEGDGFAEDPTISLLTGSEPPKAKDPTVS
# Sequence of ELF4 (Q99607 whole entry): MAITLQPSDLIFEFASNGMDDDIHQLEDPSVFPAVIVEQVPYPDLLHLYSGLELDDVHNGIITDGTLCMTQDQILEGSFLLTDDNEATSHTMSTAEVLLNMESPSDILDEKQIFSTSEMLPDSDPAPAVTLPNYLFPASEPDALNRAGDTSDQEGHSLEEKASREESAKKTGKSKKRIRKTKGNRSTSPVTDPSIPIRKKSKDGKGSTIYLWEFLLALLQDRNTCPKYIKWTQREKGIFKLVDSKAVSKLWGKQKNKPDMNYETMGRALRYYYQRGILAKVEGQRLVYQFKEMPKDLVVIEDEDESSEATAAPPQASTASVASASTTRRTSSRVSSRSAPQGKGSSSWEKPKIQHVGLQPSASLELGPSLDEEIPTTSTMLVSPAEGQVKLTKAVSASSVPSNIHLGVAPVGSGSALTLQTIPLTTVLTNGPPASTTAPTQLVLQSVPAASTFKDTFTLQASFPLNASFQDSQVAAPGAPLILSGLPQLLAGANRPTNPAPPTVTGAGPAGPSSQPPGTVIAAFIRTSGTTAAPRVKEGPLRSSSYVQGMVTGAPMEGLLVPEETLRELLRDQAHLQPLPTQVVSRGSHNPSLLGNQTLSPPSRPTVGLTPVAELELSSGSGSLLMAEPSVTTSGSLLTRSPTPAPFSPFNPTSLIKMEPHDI
# Sequence of ETV1 (P50549 whole entry): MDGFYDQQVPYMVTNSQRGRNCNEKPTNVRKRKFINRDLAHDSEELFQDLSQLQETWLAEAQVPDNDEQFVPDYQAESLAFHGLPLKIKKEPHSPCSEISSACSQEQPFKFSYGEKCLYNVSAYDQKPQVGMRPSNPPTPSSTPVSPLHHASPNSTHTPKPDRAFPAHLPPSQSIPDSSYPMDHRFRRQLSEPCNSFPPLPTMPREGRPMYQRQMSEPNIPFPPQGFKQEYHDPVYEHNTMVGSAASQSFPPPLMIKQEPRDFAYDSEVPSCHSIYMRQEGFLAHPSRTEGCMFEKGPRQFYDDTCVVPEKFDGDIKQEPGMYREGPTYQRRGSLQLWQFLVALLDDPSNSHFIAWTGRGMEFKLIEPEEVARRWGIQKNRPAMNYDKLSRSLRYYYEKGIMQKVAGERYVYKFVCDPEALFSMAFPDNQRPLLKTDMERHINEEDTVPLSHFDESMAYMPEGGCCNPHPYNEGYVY
sequence,measurement,setting,value
CTGGCA,binding signal,FEV,"1.27 fold enrichment (6-mer frequency, TF over GST control)"
same,binding signal,ETV5,"1.21 fold enrichment (6-mer frequency, TF over GST control)"
same,binding signal,HSF1,"1.62 fold enrichment (6-mer frequency, TF over GST control)"
same,binding signal,SPIC,"1.28 fold enrichment (6-mer frequency, TF over GST control)"
same,binding signal,ELF4,"1.35 fold enrichment (6-mer frequency, TF over GST control)"
same,binding signal,ELK4,"1.27 fold enrichment (6-mer frequency, TF over GST control)"
same,binding signal,ETV2,"1.49 fold enrichment (6-mer frequency, TF over GST control)"
same,binding signal,ELF3,"1.3 fold enrichment (6-mer frequency, TF over GST control)"
same,binding signal,CRX,"1.19 fold enrichment (6-mer frequency, TF over GST control)"
same,binding signal,ETV1,"1.27 fold enrichment (6-mer frequency, TF over GST control)"
same,binding signal,ERF,"1.28 fold enrichment (6-mer frequency, TF over GST control)"
same,binding signal,ETV3L,"1.27 fold enrichment (6-mer frequency, TF over GST control)"
same,binding signal,ETS2,"1.25 fold enrichment (6-mer frequency, TF over GST control)"
same,binding signal,SPDEF,"1.13 fold enrichment (6-mer frequency, TF over GST control)"
same,binding signal,ETV7,"1.4 fold enrichment (6-mer frequency, TF over GST control)"
same,binding signal,ELF5,"1.19 fold enrichment (6-mer frequency, TF over GST control)"
same,binding signal,ETV3,"1.2 fold enrichment (6-mer frequency, TF over GST control)"
same,binding signal,ETV6,"1.28 fold enrichment (6-mer frequency, TF over GST control)"
